Experimental data taken from PubChem BioAssay AID488890 (Southern Research Specialized Biocontainment Screening …, 2010).
In all, about 320,000 compounds went through this assay and about 1,300 (0.41%) were called active. Another 3% or so got no clear call; they are omitted. How the calls were made is not given here. Only a sample is shown. Results with a measured potency or affinity are listed apart.

assay: growth inhibition of non-replicating M. tuberculosis (AID 488890); settings: Mycobacterium tuberculosis non-replicating, at 25 µM, stronger effect = higher value;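 further: plate controls were DMSO cells for no effect and high antibiotic wells for full effect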

SMILES	inhibition [%]
Cc1[nH]n2cnnc2c(=O)c1Br	-1.45
COc1ccc(-c2nc(NC(=O)Cn3cnnn3)sc2C)cc1	13.2
CCOC(=O)c1c(C)[nH]c(C)c1C(=O)COC(=O)c1cccs1	28.9
O=C(OCC(=O)c1c[nH]c2ccccc12)c1cccc([N+](=O)[O-])c1	-14.6
CCOC(=O)c1c(C)[nH]c(C)c1C(=O)COC(=O)/C=C/c1ccccc1[N+](=O)[O-]	46.8
Cc1cccc(C(=O)OCC(=O)c2c(C)[nH]c3ccccc23)c1O	3.19
Cc1[nH]c2ccccc2c1C(=O)COC(=O)c1ccccc1O	31.1
Cc1cc(C(=O)OCC(=O)N2CCC(c3ccccc3)=N2)ccc1[N+](=O)[O-]	22.1
O=C(Cc1ccccc1[N+](=O)[O-])OCC(=O)c1c[nH]c2ccccc12	4.48
CCc1cc(C(=O)OCC(=O)N2CCC(c3ccccc3)=N2)sc1C	65.9
O=C(NCCCCl)C1CC(=O)N(CCc2ccc(F)cc2)C1 (stereo not drawn)	5.65
O=C(O)c1cc(N2C(=O)C3CCCCC3C2=O)ccc1NCc1cccnc1 (stereo not drawn)	4.47
CCN(CC)C(=O)Cn1cc(C(=O)C(=O)NCc2cccnc2)c2ccccc21	-4.61
COc1cc(OC)cc(C(C(=O)NC2CCCCC2)N(C(=O)c2ccno2)c2ccccc2)c1 (stereo not drawn)	8.21
Cc1ccc(CN2CC(C(=O)Nc3ncccc3C)CC2=O)cc1 (stereo not drawn)	-7.14
COc1cccc(/C=N/NC(=O)c2nnn(-c3nonc3N)c2-c2cccs2)c1	7.66
COc1ccc(C(=O)OCC(=O)Nc2ncc([N+](=O)[O-])s2)cc1OC	-11.2
COc1ccc(C(=O)COC(=O)c2ccc(OC)c(OC)c2)cc1OC	3.56
O=C(CSc1nc(=O)n(CCCN2CCOCC2)c2c1CCCC2)Nc1ccccc1Cl	11.7
CCOc1ccc(OCCCC(=O)NC2=NCCS2)cc1	40.7
CC(C)(C)c1ccc(OCCC(=O)NC2=NCCS2)cc1	66.8
CN(C)CCn1nnc2c(=O)oc3ccccc3c21	-13.7
Cc1ccc(-n2nnc3c(=O)oc4ccccc4c32)cc1	6.67
O=c1oc2ccccc2c2c1nnn2CCO	97.3
CC(C)Cn1cnc2c(=O)oc3ccccc3c21	-17.9

SMILES	inhibition [%]
CCn1c(C)nc2c(=O)oc3ccccc3c21	-3.87
CCC(C)n1cnc2c(=O)oc3ccccc3c21 (stereo not drawn)	-10.2
CSc1n[nH]c(/N=C/c2oc(O)c3ccccc23)n1	-21.1
O=C(CNC(=O)c1ccc(Cl)cc1)NC1CCCCC1	-2.3
CN(CC(=O)Nc1ccc(N2CCOCC2)cc1)C(=O)c1cc(F)c(F)cc1Cl	-5.8
CCc1ccc(C(=O)COC(=O)CNC(=O)Cc2ccccc2)cc1	47.9
Cc1csc(N2CCCC2c2nc3cc(Cl)c(N4CCCCC4)cc3n2CCOCCO)n1 (stereo not drawn)	5.44
CNCc1ccccc1OCc1ccccc1F	8.9
CC(=O)Oc1ccc2nc(-c3ccco3)oc(=O)c2c1	42
O=C(COc1ccc([N+](=O)[O-])cc1)Nc1cccnc1	51.3
N#Cc1ccc(OCC(=O)Nc2ccncc2)cc1	46.2
N#Cc1ccc(OCC(=O)Nc2nc(-c3cccnc3)cs2)cc1	-5.75
O=C(CCCOc1ccccc1)Nc1cccnc1	44.6
COc1ccc(/C=N/NC(=O)c2ccc3c(c2)OCO3)c(C(=O)O)c1OC	37.5
NS(=O)(=O)c1ccc(CCNC(=S)Nc2ccc(F)cc2)cc1	30
O=C(c1cccc(F)c1)N1CCN(C(=O)C2CC2)CC1	0.47
C[C@@H]1CN([C@H](C)CO)C(=O)c2cc(NC(=O)C3CCCCC3)ccc2O[C@@H]1CN(C)Cc1ccc(C(F)(F)F)cc1	28
CC(=O)c1ccc(NC(=O)Cc2cccs2)cc1	47
COC(=O)C1=C(c2ccc(F)cc2OCc2ccccc2)C[C@@H]2CC[C@H]1N2C(=O)NC1CCCCC1	39.2
COc1ccc(/C(C)=N/Nc2nc3ccccc3nc2C)cc1	-2.93
COc1ccc(/C(C)=N/Nc2nc3ccccc3nc2C)cc1OC	18.1
N#Cc1ccc(COC(=O)c2cccnc2Cl)cc1	57
Cc1ccc(-c2cc(C(F)(F)F)n3ncc(C(=O)N4CCCc5ccccc54)c3n2)cc1	9.06
COC(=O)c1ccc(/C=C/C(=O)OCC(=O)NCc2cccs2)cc1	13.7
CN1CCCC(C(=O)c2ccccc2)C1 (stereo not drawn)	-7.66

SMILES	inhibition [%]
CC1CN(C(=O)c2cccs2)CC(C)O1 (stereo not drawn)	-2.97
CN1CC(C(=O)c2ccc(Cl)cc2)C(c2ccc(Cl)cc2Cl)C1 (stereo not drawn)	55.7
CN1CCCC(C(=O)c2ccc(Cl)cc2)C1 (stereo not drawn)	2.9
CN1CCC(NC(=O)c2cccs2)CC1	-14.8
CN1CC(C(=O)c2ccccc2)C(C(=O)c2ccccc2)C1 (stereo not drawn)	14.7
CC(=O)Oc1ccc(S(=O)(=O)c2ccc(OC(C)=O)cc2)cc1	-5.93
Cc1ccc(S(=O)(=O)Nc2ccc3c(c2)C(=O)N([C@H](C)CO)C[C@H](C)[C@@H](CN(C)C(=O)Nc2ccc(C(F)(F)F)cc2)O3)cc1	46.2
COc1cccc(-c2nn(-c3ccccc3)cc2CN(C)Cc2ccno2)c1	2.32
S=c1[nH]nc(Cc2ccc(Cl)cc2)n1-c1ccc2c(c1)OCCO2	-2
O=C(NC(=S)Nc1ccc(S(=O)(=O)Nc2nccs2)cc1)C1CC1	23.6
O=C(Nc1ccc(S(=O)(=O)Nc2nccs2)cc1)C1CCCCC1	60.2
Cc1ccc(C(=O)NNC(=O)c2ccc(C)cc2)cc1	-1.12
Cc1ccc(C(=O)NC(=S)NNC(=O)CC#N)cc1	39.8
Cc1cc(C(=O)N2CCN(c3ncccn3)CC2)nn1C	-1.81
COc1cccc(/C=C/C(=O)OCCN2C(=O)c3ccccc3C2=O)c1	24.5
CC1(C)C(=O)OC(c2cccc([N+](=O)[O-])c2)C2(CCCCC2)C1=O (stereo not drawn)	12.6
COc1ccc(C2(CNC(=O)c3ccccc3)CCOCC2)cc1	-1.08
COC(=O)c1ccc(NC(=O)c2ccccc2-c2ccccc2C(=O)O)cc1	65.6
CC(=O)c1ccc(NC(=O)c2ccccc2-c2ccccc2C(=O)O)cc1	78.9
COC(=O)C[C@H](NC(=O)Cn1cnc2c(SC)nc(N)nc21)C(=O)OC	-10.4
CC(=O)c1ccc(NC(=O)CNC2CCCCC2)cc1	-1.52
CCC/C(O)=C1\C(=O)CC(C)(C)CC1=Nc1ccccc1O	2.5
Cc1c(N=c2c(=O)c3ccccc3c2=O)c(=O)n(-c2ccccc2)n1C	-4.23
